Some of the results follow. Results filed as inconclusive are left out. The source made the active and inactive calls.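 The calls were made as follows: active = every replicate shows growth inhibition above 50%; inconclusive = at least half but not all replicates above 50% inhibition; inactive = under half of replicates above 50% inhibition.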
Assay: V. harveyi growth suppression by OD600 – strain BB721, absorbance OD600, cytotoxicity control for AI-2 quorum sensing inhibitors, confirmation (AID 2728)
Settings: Vibrio harveyi BB721 growth, 9 h, at 7.5 µM, active compounds read high
With `Cc1nn(CC(=O)Nc2ccc(F)cc2)c(=O)c2ccccc12` the growth inhibition was 0.351% (inactive). In the case of `CN(Cc1cnccn1)C(=O)c1cc(COc2cccc(C(F)(F)F)c2)on1`, the growth inhibition is reported as 18.2% (inactive). For `O=C1COc2ccc(S(=O)(=O)Nc3ccc(OC(F)(F)F)cc3)cc2N1`, the growth inhibition was 55% (inactive). For `O=C(c1cc(-c2cccc(O)c2)on1)N1CCc2ccccc2C1`, the growth inhibition was 2.13% (inactive). For `O=C(Nc1ccc(F)c(Cl)c1)C1CCN(S(=O)(=O)c2cccnc2)CC1`, the growth inhibition was 14.5% (inactive). With `Cc1ccsc1C(=O)OCC(=O)c1cc2ccccc2o1` the growth inhibition was 4.04% (inactive). For `Cc1ccccc1NC(=O)CCOc1ccccc1`, the growth inhibition was -7.16% (inactive). With `O=C(COc1ncnc2ccccc12)NC(=O)NCc1ccccc1` the growth inhibition was 27.2% (inactive). In the case of `O=C(/C=C/c1ccc2c(c1)OCO2)NCc1ccc(F)cc1`, the growth inhibition is reported as 16.5% (inactive). With `COC(=O)c1ccc(SCc2ccccc2)nc1` the growth inhibition was -21% (inactive). In the case of `CC(CNc1ccc([N+](=O)[O-])cc1)NC(=O)c1ccccc1Br` (stereo unspecified), the growth inhibition is reported as -16.1% (inactive). For `Cc1cc(C(=O)OCC(=O)Nc2ccc(F)c(F)c2)c(C)o1`, the growth inhibition was -6.2% (inactive). With `Cc1ccc(Cc2nc(-c3cccc(C)c3)no2)cc1` the growth inhibition was 19.7% (inactive). With `COC(=O)C1CCN(C(=O)c2ccc3oc(Cc4ccc(Cl)cc4)nc3c2)CC1` the growth inhibition was 19.1% (inactive). With `CCOc1ccc(/C=N/NC(N)=S)cc1` the growth inhibition was 18% (inactive). With `O=C(COC(=O)C1CCCCC1)Nc1ccc([N+](=O)[O-])cc1` the growth inhibition was -40.8% (inactive). For `S=C(NCc1ccc(Cl)cc1)NC1CCCCC1`, the growth inhibition was 12.8% (inactive). In the case of `Cc1ccc(NC(=O)C2CC2c2ccccc2)cc1` (stereo unspecified), the growth inhibition is reported as 7.3% (inactive). For `CCOC(=O)c1nn(-c2cccc(C)c2)cc1C(=O)c1ccccc1`, the growth inhibition was -7.63% (inactive). With `O=C(/C=C/c1ccc2c(c1)OCCO2)c1ccc(O)cc1` the growth inhibition was -21.7% (inactive). In the case of `O=C(Cn1cnc2ccccc2c1=O)Nc1cccc(S(=O)(=O)N2CCCCC2)c1`, the growth inhibition is reported as 14% (inactive). For `CC(C)(C)c1ccc(OC2=CS(=O)(=O)c3ccccc32)cc1`, the growth inhibition was 26.8% (inactive). With `COc1ccc(/C(N)=N/OC(=O)Cc2ccccc2)cc1` the growth inhibition was -4.72% (inactive). In the case of `N/C(=N\OC(=O)CCc1ccccc1)c1cccnc1`, the growth inhibition is reported as 0.547% (inactive). For `O=C(CCC(=O)c1cccs1)Nc1nc2ccccc2s1`, the growth inhibition was -0.412% (inactive). With `CC(=O)c1cccc(OCc2cc(C(=O)NC(C)Cc3cccnc3)no2)c1` (stereo unspecified) the growth inhibition was 8.38% (inactive). With `Cc1cccc(CSc2ccc(-c3cccs3)nn2)c1` the growth inhibition was -12.7% (inactive). For `COc1cccc(NC(=O)NCc2ccc(F)cc2)c1`, the growth inhibition was -16.1% (inactive). With `Cc1ccc(Oc2cnn(-c3ccccc3)c(=O)c2Br)cc1` the growth inhibition was 4.98% (inactive). With `Cc1ccc(NS(=O)(=O)c2ccc3c(c2)NC(=O)CO3)cc1` the growth inhibition was 18.2% (inactive). For `Cc1cc(CN(C)C(=O)c2cc(COc3ccc(C)c(C)c3)on2)n[nH]1`, the growth inhibition was 28.4% (inactive).
